Source: PubChem BioAssay AID485364 (National Center for Advancing Translational Sciences (NCATS), 2010)
The campaign covered roughly 360,000 compounds. About 11,000 (3.1%) were called active. Another 4% or so got no clear call; they are omitted. What follows is part of a selection rich in actives, with near analogues and random picks from the rest. Values without a mark were called inactive. Calls follow the shape of the dose curve; as a rule, active = well fitted inhibition curve with a large enough effect; inconclusive = small, poorly fitted or top-dose-only effect; inactive = no such curve, though single readings can be large or run the other way.
% is scaled to controls: 0 for no effect and ±100 for the full control effect; potency is read from the fitted curve at half-maximal effect.
Also: nearly all actives have a fitted effect of over 60% in size.

The molecules below were run against Schistosoma mansoni thioredoxin glutathione reductase (TGR) (UniProt Q962Y6) (assay: qHTS Assay for the Inhibitors of Schistosoma Mansoni Peroxiredoxins). Settings: purified TGR, DTNB reduction, TNB absorbance 405 nm; series mostly up to 114 µM; activity change, negative = inhibition: at the top concentration.
How it was run: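 TGR 20 nM + NADPH 100 uM (dispensed conc.), cpd preinc 15 min RT; start with NADPH (500 uM addition) then DTNB (15 mM addition). Kinetic TNB absorbance, 405 nm filter. Four-parameter Hill fit across titration.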
With `CN(C)Cc1c(C#N)c2ccccc2n1C` the “activity change, negative = inhibition” value was 3.62%. In the case of `CCOc1ccc(CCNC(=O)c2cc3c(=O)n(C)c4ccccc4c3n2C)cc1`, the “activity change, negative = inhibition” value is reported as -0.834%. `Cc1nnc(SCC(=O)NCc2ccccc2Cl)c2nn(-c3ccccc3)c(C)c12` was tested, and the “activity change, negative = inhibition” value was -12.2%. `Cc1ccc(NC(=O)c2cc(S(=O)(=O)NCCC3=CCCCC3)ccc2F)cc1C` was tested, and the “activity change, negative = inhibition” value was 0.318%. For `COc1ccc(C(c2nnnn2Cc2cccs2)N2CCN(c3ccccc3)CC2)cc1OC` (centres undefined), the Potency was 44.7 µM (active). For `COc1ccccc1N1CCN(c2ncnc3onc(-c4cccc(Cl)c4)c23)CC1`, the “activity change, negative = inhibition” value was -6.23%. For `CCC1(CC)Cc2ccccc2-c2nc(CCl)[nH]c(=O)c21`, the Potency was 3.16 µM (active). `Cc1cccc(OCCSc2nc3ccccc3n2CC(=O)N2CCCCC2)c1C` was tested, and the “activity change, negative = inhibition” value was -10.3%. With `CCOc1ccc(OCC)c(NC(=O)c2cc(C)nc3c2c(C)nn3-c2cccc(Cl)c2C)c1` the “activity change, negative = inhibition” value was 4.25%. For `COc1ccc(-c2nc(CS(=O)CC(=O)N3CCc4ccccc4C3)c(C)o2)cc1` (centres undefined), the Potency was 2 µM (active). In the case of `O=C(Nc1nnc(C2CC(=O)N(c3ccc(Cl)cc3)C2)s1)c1ccco1` (centres undefined), the “activity change, negative = inhibition” value is reported as 2.36%. For `Cn1nc(-c2ccccc2)c(CO)c1Sc1ccccc1`, the “activity change, negative = inhibition” value was -3.58%. `O=C(COC(=O)Cn1cnc2ccccc2c1=O)NCc1ccccc1Cl` was tested, and the “activity change, negative = inhibition” value was 2.84%. With `CCCOc1ccc(C2c3c(-c4ccccc4O)n[nH]c3C(=O)N2Cc2cccnc2)cc1` (centres undefined) the “activity change, negative = inhibition” value was -17.8%. For `COc1ccc(C(=O)NC2CCCc3c2cnn3-c2cccc(C)c2C)c(OC)n1` (centres undefined), the “activity change, negative = inhibition” value was 2.99%. `Cc1nnc2n1N=C(c1ccccc1)CS2` was tested, and the Potency was 39.8 µM (active). With `Cc1ccc(S(=O)(=O)c2cn(Cc3ccccc3)c3cc(N4CCCC4)c(F)cc3c2=O)c(C)c1` the “activity change, negative = inhibition” value was 7.14%. With `Clc1ccc2c(c1)C1=C(C(c3ccncc3)O2)C(c2ccc(Br)cc2)n2ncnc2N1` (centres undefined) the “activity change, negative = inhibition” value was 5.87%. With `CCOC(=O)c1cc(-c2ccc(OC)c(S(=O)(=O)Nc3ccc(OC)cc3OC)c2)on1` the “activity change, negative = inhibition” value was -0.0619%. With `CNCC(O)c1ccc(O)c(O)c1` (centres undefined) the Potency was 44.7 µM (active). `CC(=O)Nc1ccc(NS(=O)(=O)c2ccc3c(c2)NC(=O)CC(=O)N3)cc1` was tested, and the “activity change, negative = inhibition” value was 4.91%. With `COc1cc(OC)cc(-c2nc3nc(C)c(CCC(=O)Nc4ccccc4)c(C)n3n2)c1` the “activity change, negative = inhibition” value was -3.65%. `O=C(/C=C/c1ccccc1)N1CCN(Cc2cc(=O)n3nc(-c4ccccc4F)sc3n2)CC1` was tested, and the “activity change, negative = inhibition” value was -0.0658%. In the case of `CCOC(=O)c1ccc(NC(=O)Cn2c(=O)cc(C)c3c(C)nn(-c4cccc(F)c4)c32)cc1`, the “activity change, negative = inhibition” value is reported as 17.8%. For `Cc1ccc(Cn2c(CNC(=O)Cc3cccc(C)c3)nc3cccnc32)cc1`, the “activity change, negative = inhibition” value was -0.581%. For `Cn1c(=O)c2c(SCC(=O)N3CCc4ccccc43)nc(-c3ccc(Cl)cc3)nc2n(C)c1=O`, the “activity change, negative = inhibition” value was 0.229%. `COc1ccc(CC(=O)Nc2ccc(-c3nc4ccccc4s3)c(C)c2)cc1` was tested, and the “activity change, negative = inhibition” value was 6.41%. In the case of `O=C(c1ccc2c(c1)N(Cc1ccc(Cl)cc1)C(=O)c1ccccc1S2(=O)=O)N1CCCCC1`, the “activity change, negative = inhibition” value is reported as -0.822%. `COCc1cc(C(C)=O)ccc1OC` was tested, and the “activity change, negative = inhibition” value was -22.1%. `COC(=O)C1=C(c2ccc(F)cc2OCc2ccccc2)C[C@@H]2CC[C@H]1N2C(=O)NCc1ccc(OC)c(OC)c1` was tested, and the “activity change, negative = inhibition” value was -1.65%. In the case of `CC1CCN(S(=O)(=O)c2ccc3c(ccn3CCC(=O)NCc3ccc(N(C)C)cc3)c2)CC1`, the “activity change, negative = inhibition” value is reported as 5.15%. For `COc1ccc(CCNCc2c(C(=O)O)c(C)n(Cc3cccc(C)c3)c2C)cc1OC`, the “activity change, negative = inhibition” value was -2.69%. `Cc1cc(C)n2nc(C(=O)NC(C)(C)C)nc2n1` was tested, and the “activity change, negative = inhibition” value was -8.16%. `c1coc(-c2nc3nc4ccccc4n3nc2-c2ccco2)c1` was tested, and the Potency was 44.7 µM (active). In the case of `COc1ccc(CCN=C2SCC(=O)N2Cc2ccccc2)cc1OC`, the “activity change, negative = inhibition” value is reported as 4.58%. `CCOc1ccc(C(=O)/C=C/c2cn(CC(O)CN3CCCCCC3)c3ccccc23)cc1` (centres undefined) was tested, and the “activity change, negative = inhibition” value was 1.21%. With `CC(=O)Nc1ccc(S(=O)(=O)NC2(C(F)(F)F)C(=O)Nc3c2c(=O)[nH]c(=O)n3Cc2ccccc2)cc1` (centres undefined) the “activity change, negative = inhibition” value was -3.62%. In the case of `Cn1c(C(=O)N2CCC(C(N)=O)CC2)cc2c(=O)n(C)c3ccccc3c21`, the “activity change, negative = inhibition” value is reported as -27.2%. For `Cc1ccccc1OCc1nc2c3cnn(-c4ccccc4F)c3ncn2n1`, the “activity change, negative = inhibition” value was 0.293%. For `Cc1cccc(NC(=O)CN2CCCN(S(=O)(=O)c3ccc(Br)s3)CC2)c1`, the Potency was 25.1 µM (active). With `COc1ccc(C(=O)c2c(C)oc3cc([N+](=O)[O-])c(O)c([N+](=O)[O-])c23)cc1` the “activity change, negative = inhibition” value was -31.7%. In the case of `Cn1nccc1C(=O)NC1CCCc2c1cnn2-c1ccccc1F` (centres undefined), the “activity change, negative = inhibition” value is reported as -27.8%. In the case of `O=C(Nc1ccccc1Cl)N1CCC(CN2CCCCC2)CC1`, the “activity change, negative = inhibition” value is reported as 2.55%. For `COc1cc(C(=O)N2CCN(C(=O)COc3cccc(C)c3)CC2)cc(OC)c1OC`, the “activity change, negative = inhibition” value was 4.7%. `COc1ccc(-c2nc(CS(=O)CC(=O)NCc3ccccn3)c(C)o2)cc1` (centres undefined) was tested, and the Potency was 17.8 µM (active). `COc1cccc(N2CCN(S(=O)(=O)c3ccc4c(c3)CCCN4C(C)=O)CC2)c1` was tested, and the “activity change, negative = inhibition” value was -11.5%. `CN(Cc1cccc2ncccc12)C(=O)CC1C(=O)NCCN1Cc1ccc(F)cc1` (centres undefined) was tested, and the Potency was 35.5 µM (active). For `Cc1oc2c(c1C(=O)Nc1ccc(F)c(F)c1)C1=NCCN1C=N2`, the “activity change, negative = inhibition” value was -3.92%. With `Cc1ccc(C(=O)NC(=S)Nc2ccccc2C)cc1` the Potency was 31.6 µM (active).
